In assay [1] the target is Aldehyde dehydrogenase, mitochondrial (Homo sapiens) (UniProt P05091). Kind of assay: qHTS for Inhibitors of the Aldehyde Dehydrogenase Family (ALDH2) Confirmatory screens (AID 2061303; active = well fitted inhibition curve with a large enough effect; title and protocol of this record describe different tests; note: nearly all actives have a fitted effect of over 45% in size; note: potency is the fitted concentration of half-maximal effect).
Assay [2] in a line: qHTS for Inhibitors of the Aldehyde Dehydrogenase Family (ALDH1A2, ALDH1A3, ALDH2, ALDH3A1) (AID 2061307). For Potency: test system not described further here; potency is the fitted concentration of half-maximal effect. Note: nearly all actives have a fitted effect of over 50% in size. In general terms: In qHTS, concentration-response curves come from the screen itself.
The target of assay [3] is Aldehyde dehydrogenase, mitochondrial (Homo sapiens) (UniProt P05091). Kind of assay: qHTS for Inhibitors of the Aldehyde Dehydrogenase Family (ALDH2) Primary screen (AID 2061308). Note: nearly all actives have a fitted effect of over 55% in size. Note: potency is the fitted concentration of half-maximal effect.
Assay [4] has as its target Retinaldehyde dehydrogenase 3 (Homo sapiens) (UniProt P47895). In words: qHTS for Inhibitors of the Aldehyde Dehydrogenase Family (ALDH1A3) Primary screen (AID 2061315). Note: potency is the fitted concentration of half-maximal effect.
Assay [5] concerns the target Retinal dehydrogenase 2 (Homo sapiens) (UniProt O94788). In words: qHTS for Inhibitors of the Aldehyde Dehydrogenase Family (ALDH1A2) Confirmation screens (AID 2061314). Note: nearly all actives have a fitted effect of over 65% in size. Note: potency is the fitted concentration of half-maximal effect.
The target of assay [6] is Aldehyde dehydrogenase 1A1 (Homo sapiens) (UniProt P00352). Kind of assay: qHTS for Inhibitors of the Aldehyde Dehydrogenase Family (ALDH1A1) Confirmatory screens (AID 2061316). Note: nearly all actives have a fitted effect of over 65% in size. Note: potency is the fitted concentration of half-maximal effect.
The nature of assay [7]: BET inhibitor-based combinations targeting novel dependencies in MECOM-rearranged (r) AML: SET-2 cell line (AID 2202231).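 Note: plate controls were DMSO treated cells for no effect and wells without cells for full effect; nearly all actives have a fitted effect of over 35% in size.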 The settings on record: SET-2 AML cells viability, CellTiter-Glo luminescence, 48 h; viability: hits give low values, series mostly up to about 46 µM. In short, it runs like this: (§1)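 Luminescent ATP readout (CellTiter-Glo) after 48 hr drug exposure gives viability. Curves span 11 concentrations and are normalized to DMSO and empty wells. Activity is reported as area under the curve and its Z-transform within each cell line.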
A general note: ATP-based viability assays read luminescence as a measure of living cells.

Assay [8] in a line: BET inhibitor-based combinations targeting novel dependencies in MECOM-rearranged (r) AML: UCSD-AML1 cell line (AID 2202235).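 Note: series mostly up to about 46 µM; plate controls were DMSO vehicle wells for no effect and blank wells for full effect; nearly all actives have a fitted effect of over 40% in size.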 In outline: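 Luminescent ATP readout (CellTiter-Glo, 15 min at room temperature) after 48 hr drug exposure gave viability. Dose-response curves, normalized to DMSO and empty-well controls, were summarized as area under the curve and its mean-centred Z-score.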

Assay [9] in a line: BET inhibitor-based combinations targeting novel dependencies in MECOM-rearranged (r) AML: AML-191 cell line (AID 2202236;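 note: plate controls were vehicle wells for no effect and wells without cells for full effect; nearly all actives have a fitted effect of over 35% in size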). In outline:
as §1

Assay [10] can be described thus: BET inhibitor-based combinations targeting novel dependencies in MECOM-rearranged (r) AML: AML-194 cell line (AID 2202237;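 note: plate controls were vehicle wells for no effect and wells without cells for full effect; nearly all actives have a fitted effect of over 40% in size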). In outline:
as §1

For orientation: viability means a read-out of living cells in per cent, often relative to untreated cells.

SMILES strings stand for the structures. Results filed as inconclusive are left out. Unmarked numbers belong to inactive results. Activity calls are given as the source filed them. Unless noted, calls come from the whole dose curve; as a rule, active = well fitted curve in the direction sought with a large enough effect; inconclusive = small, poorly fitted or top-dose-only effect, or another doubt; inactive = no such curve, though single readings can be large; an effect the other way counts as inactive or inconclusive.

`COc1ccc(C(=O)N(Cc2ccccc2)Cc2ccc(OC)c(COc3ccc(NC(C)=O)cc3)c2)c(O)c1`: the Potency entry in assay [1], in assay [2], in assay [3] and in assay [4] was “inactive” in each case.

Turning to `COc1ccc(C2Nc3ccccc3C(=O)N2Cc2ccccc2)cc1COc1cccc(C(F)(F)F)c1` (centres undefined), the Potency entry in assay [1], in [2], in [3], in [4] and in assay [6] was “inactive” in each case. The Potency in assay [5] is 20.1 µM (active).

`Nc1ccc2c(c1)S(=O)(=O)NC2=O`: the Potency result in assay [1], in [2], in assay [3], in [5], in [4] and in assay [6] was “inactive” each time.

As to `O=C(/C=C/c1ccc2c(c1)OCO2)Nc1cccc([S+](=O)([O-])Nc2ccccc2F)c1`, the Potency result in [1], in assay [2], in [3], in assay [5], in assay [4] and in assay [6] was “inactive” each time.

Consider `CCCc1nnc(-c2cnn(C)c2N)n1CCCn1ccnc1`, for which the Potency result in assay [1], in [2], in assay [3], in assay [5], in assay [4] and in [6] was “inactive” throughout.

For the compound `O=C(CCCc1ccc2cccnc2n1)NCc1cc(-c2ccc(F)c(C(F)(F)F)c2)no1`, the Potency result in assay [1], in assay [2], in assay [3], in assay [5], in assay [4] and in assay [6] was “inactive” in each case. Further, the Potency entry in assay [8], in assay [9] and in assay [10] was “inactive” throughout. In [7], the viability is 106%.

Take `O=C(Cc1ccc(Cl)c(Cl)c1)Nc1ccc(S(=O)(=O)O)cc1`: the Potency result in assay [1], in assay [2], in assay [3], in assay [5], in assay [4] and in assay [6] was “inactive” each time.

With `COc1cc([C@@H](O[C@@H]2O[C@H](CO)[C@@H](O)[C@H](O)[C@H]2O)[C@@H]2CO[C@H](c3ccc(O)c(OC)c3)[C@H]2CO)ccc1O`, the Potency result in assay [1], in assay [2], in assay [3], in assay [5] and in assay [6] was “inactive” throughout.

`COc1cccc(CCC(=O)NCCc2nc3ccccc3n2CCOc2ccc(C)cc2)c1`: the Potency result in [1], in assay [2], in [3], in assay [5] and in [4] was “inactive” in each case. The Potency in [6] is 6.34 µM (active).

For the compound `Cc1ccc(OCCn2c(CCNC(=O)c3cccnc3)nc3ccccc32)cc1`, the Potency entry in [1], in [2], in assay [3], in assay [5], in assay [4] and in assay [6] was “inactive” each time.

For `O=C1c2ccccc2C(=O)N1Cc1cccnc1`, the Potency result in assay [1], in assay [2], in assay [3], in assay [5], in assay [4] and in assay [6] was “inactive” in each case.

Regarding `Cc1ccc(OCCn2c(CCNC(=O)c3cccs3)nc3ccccc32)cc1`, the Potency entry in assay [1], in [2], in [3] and in [4] was “inactive” each time. The Potency was 31.8 µM (active) in assay [5] and 12.7 µM (active) in [6].

For `COc1cc(/C=C/c2cc(O)cc(O[C@@H]3O[C@H](CO)[C@@H](O)[C@H](O)[C@H]3O)c2)ccc1O`, the Potency entry in [1], in assay [2], in assay [3], in [5] and in assay [6] was “inactive” in each case. Further, the Potency in assay [4] is 6.31 µM (active).

As to `O=C(Nc1ccc2ccccc2c1)Nc1nnc(Br)s1`, the Potency in assay [1] is 7.94 µM (active); in assay [2], 15.8 µM (active). Moreover, the Potency entry in [3] and in [4] was “inactive” throughout.

As for `O=c1c2ccccc2nc2sc(Nc3cccc(N4CCNCC4)c3)nn12`, the Potency result in assay [1], in assay [2], in assay [3] and in assay [4] was “inactive” each time. The Potency in assay [5] was 10.1 µM (active); in [6] it was 12.7 µM (active).

As for `O=[N+]([O-])c1ccccc1CSc1nc2ncc(Br)cc2[nH]1`, the Potency result in [1], in [2], in assay [3], in assay [5] and in assay [4] was “inactive” throughout. Further, in assay [6], the Potency is 12.7 µM (active).

Regarding `NC1CCN(c2nc(-c3ccc(Br)cc3)cs2)CC1`, the Potency result in assay [1], in [2], in assay [3], in [5], in assay [4] and in assay [6] was “inactive” throughout.

Consider `NC(=O)C[C@H](N)C(=O)Nc1ccc(Cl)cc1C(=O)c1ccc[nH]1`, for which the Potency entry in assay [1], in [2], in assay [3], in [5], in [4] and in [6] was “inactive” throughout.

Regarding `S=C(Nc1cc(Cl)ccn1)N1CCN(c2cccc(Cl)c2Cl)CC1`, the Potency is 15.8 µM (active) in [1], 3.98 µM (active) in assay [2], 25.2 µM (active) in [5] and 3.18 µM (active) in assay [6]. For the same compound, the Potency result in [3] and in assay [4] was “inactive” each time.

Consider `Cc1c(Cl)cccc1NS(=O)(=O)c1cc2c(cc1Cl)CCC(=O)N2`, for which the Potency entry in assay [1], in [2], in assay [3], in assay [4] and in [6] was “inactive” in each case. The Potency in assay [5] was 12.7 µM (active).

Take `c1ccc(CN(Cc2ccccc2)Cc2nnc(-c3cc4ccccc4[nH]3)s2)cc1`: the Potency in [1] was 4 µM (active); in assay [2], 11.2 µM (active). Moreover, the Potency entry in assay [3] and in assay [4] was “inactive” in each case.

`Cc1nnc(-c2cnn(C)c2N)n1CCc1ccccc1`: the Potency entry in [1], in assay [2], in assay [3], in [5], in [4] and in [6] was “inactive” in each case.

With `O=C(O)c1cccc(S(=O)(=O)Nc2nccs2)c1`, the Potency result in assay [1], in assay [2], in assay [3], in assay [5] and in [6] was “inactive” each time.

`O=C1NS(=O)(=O)c2cc(Br)ccc21`: the Potency result in assay [1], in assay [2], in [3], in [5], in assay [4] and in assay [6] was “inactive” each time.

`Cc1cnc(-c2ccccc2C(F)F)nc1NCc1ccc(-n2ccnn2)cc1`: the Potency is 25.1 µM (active) in assay [1] and 4.47 µM (active) in assay [2]. In addition, the Potency entry in assay [3] and in [4] was “inactive” each time.

Take `CC(C)(C)OC(=O)N1CCN(c2ccc(NCc3ccc4c(-c5ccc(F)cc5)cc(=O)oc4c3)cc2)CC1`: the Potency result in [1], in assay [3] and in [4] was “inactive” throughout. The Potency in assay [2] was 5.04 µM (active).

With `O=C(Nc1cccc([S+](=O)([O-])Nc2ccccc2F)c1)c1ccccc1`, the Potency result in [1], in assay [2], in [3], in assay [5], in assay [4] and in [6] was “inactive” in each case.

For `COc1cc(/C=C/C(=O)OC[C@H]2O[C@H](O[C@]3(CO)O[C@H](CO)[C@@H](O)[C@@H]3O)[C@H](O)[C@@H](O)[C@@H]2O)cc(OC)c1O`, the Potency entry in [1], in [2], in [3], in assay [5] and in [6] was “inactive” each time.

With `N=c1c2c(ncn1-c1ccccc1)Oc1ccc3ccccc3c1C2c1ccc2c(c1)OCCO2` (centres undefined), the Potency result in [1], in assay [2], in assay [3], in assay [5], in assay [4] and in assay [6] was “inactive” each time.

Turning to `CC1(C)CC2CC(C)(CN2S(=O)(=O)c2ccc(C(=O)Nc3cccc(S(=O)(=O)N4CCOCC4)c3)cc2)C1` (centres undefined), the values for the Potency in [1], in assay [2] and in [5] were 0.355 µM (active), 0.447 µM (active) and 8.96 µM (active), respectively. For the same compound, the Potency entry in assay [3], in assay [4] and in [6] was “inactive” in each case.

With `CC(C)c1ccccc1-c1nc2c(c(NCc3ccc(-c4cccnc4)cc3)n1)CCNC2`, the Potency entry in assay [1], in assay [2], in assay [3], in assay [5], in assay [4] and in assay [6] was “inactive” each time.

In the case of `N#Cc1c(-c2ccc(O)cc2)no[n+]1[O-]`, the Potency entry in assay [1], in [3] and in assay [4] was “inactive” throughout. In assay [2], the Potency is 12.7 µM (active).

For `CC(=O)Nc1ccc(OC2=NS(=O)(=O)c3ccccc32)cc1`, the Potency result in [1], in assay [2], in [3], in assay [5], in assay [4] and in assay [6] was “inactive” each time.

In the case of `CN(Cc1ncc[nH]1)c1ncnc2ccc(-c3ccc4c(c3)OCO4)cc12`, the Potency entry in [1], in assay [2], in assay [3], in [5], in [4] and in [6] was “inactive” each time.

Regarding `O=C(O)CSc1cc(NS(=O)(=O)c2ccc(Br)cc2)c2ccccc2c1O`, the Potency in [1] is 1.79 µM (active); in assay [3] it was 7.08 µM (active); in assay [5], 0.4 µM (active); in [4], 0.631 µM (active); in assay [6], 0.565 µM (active). For the same compound, the Potency result in assay [2] is “inactive”.

Consider `CC1CC(O)CC(C)(C)C1(O)CCO` (centres undefined), for which the Potency result in assay [1], in assay [2], in assay [3], in assay [5] and in assay [6] was “inactive” each time.

Turning to `O=C(O)c1ccccc1OC1=NS(=O)(=O)c2ccccc21`, the Potency entry in assay [1], in assay [2], in assay [3], in [5], in assay [4] and in assay [6] was “inactive” each time.

On to `N#Cc1nc(Nc2ccccc2)nc(NC2CCCC2)n1`, for which the values for the Potency in assay [1] and in [2] were 1.78 µM (active) and 0.631 µM (active), respectively. For the same compound, the Potency entry in assay [3] and in [4] was “inactive” in each case.
